Shown are actives, neighbours in structure and some others; about 18% of the full set was active somewhere.
DT40 TDP1 CPT: DT40-hTDP1 cell growth loss with CPT; chicken DT40 Tdp1-/-;hTDP1 cells + 20 nM CPT, ATP luminescence, 48 h; Potency, µM (series often up to 46.2 µM), inactives show top-dose activity change, negative = growth inhibition, hits mostly inhibitors; 420,000 compounds, 12% hits; further: potency means the concentration at half of the fitted maximal effect; nearly all actives have a fitted effect of over 55% in size
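Cell growth measured by CellTiter-Glo luminescence after a minimum 48 h, 37 C compound exposure with 20 nM CPT in Tdp1-knockout DT40 cells stably expressing hTDP1, seeded 400/well; qHTS titration format.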
LDHA block: LDHA (human) enzyme inhibition. activity change, % (values are at about 110 or 230 µM). 480,000 compounds, 0.15% hits. purified LDHA, NADH/diaphorase-resazurin fluorescence; hits give low values; in the data active means activity change below about -30%; inconclusive means mostly about -25% to -30%;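 further: plate controls were DMSO wells for no effect and wells without enzyme for full effect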
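Enzyme activity of human lactate dehydrogenase 5 (2 nM; 0.06 mM NADH, 0.2 mM pyruvate, 5 min, RT) is measured via a resazurin/diaphorase fluorescence readout of residual NADH.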
IL-1B inflam inh: inflammasome signaling inhibition, IL-1 beta readout; activity change, % at 57.5 µM; THP-1 LPS/ATP IL-1B secretion, AlphaLISA, 16 h; hits give low values; 360,000 compounds, 4.7% hits; in the data active means activity change below about -50%; inconclusive means mostly about -30% to -49%
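Secreted IL-1B measured by AlphaLISA bead assay after 16 h compound exposure of THP-1 cells; compounds (final up to 57.5 uM) added 1 h before LPS (250 ng/mL) and ATP (1.25 mM) stimulation; lower signal means less secretion.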
DT40 TDP1 no CPT: qHTS for Inhibitors of human tyrosyl-DNA phosphodiesterase 1 (TDP1): qHTS in cells in absence of CPT; DT40 Tdp1-/- hTDP1 cells, no CPT, ATP luminescence, 48 h; Potency, µM (highest dose often 46.2 µM), inactives show at the top dose activity change, negative = growth inhibition, most hits filed as inhibitors; 420,000 compounds, 15% hits; further: potency means the concentration at half of the fitted maximal effect; nearly all actives have a fitted effect of over 55% in size
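Chicken DT40 Tdp1-/- cells complemented with human TDP1, screened without camptothecin (DMSO vehicle only), 400 cells/well. Compounds pin-transferred, cells incubated at 37 °C for at least 48 hr. Growth read as ATP-dependent luminescence (CellTiter-Glo, 30 min at RT).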
RORgamma inh: blocks mouse ROR gamma transcriptional activity; Drosophila S2 Gal4-RORgamma UAS-luciferase reporter, 20 h; 310,000 compounds, 5.4% hits; AID 2551; Potency, µM (doses to about 53.6 µM), inactives show at the top dose activity change, negative = inhibition, hits mostly inhibitors; P51450; further: potency means the concentration at half of the fitted maximal effect; nearly all actives have a fitted effect of over 60% in size
Target sequence (P51450 whole entry, looked up, the tested form may be a part): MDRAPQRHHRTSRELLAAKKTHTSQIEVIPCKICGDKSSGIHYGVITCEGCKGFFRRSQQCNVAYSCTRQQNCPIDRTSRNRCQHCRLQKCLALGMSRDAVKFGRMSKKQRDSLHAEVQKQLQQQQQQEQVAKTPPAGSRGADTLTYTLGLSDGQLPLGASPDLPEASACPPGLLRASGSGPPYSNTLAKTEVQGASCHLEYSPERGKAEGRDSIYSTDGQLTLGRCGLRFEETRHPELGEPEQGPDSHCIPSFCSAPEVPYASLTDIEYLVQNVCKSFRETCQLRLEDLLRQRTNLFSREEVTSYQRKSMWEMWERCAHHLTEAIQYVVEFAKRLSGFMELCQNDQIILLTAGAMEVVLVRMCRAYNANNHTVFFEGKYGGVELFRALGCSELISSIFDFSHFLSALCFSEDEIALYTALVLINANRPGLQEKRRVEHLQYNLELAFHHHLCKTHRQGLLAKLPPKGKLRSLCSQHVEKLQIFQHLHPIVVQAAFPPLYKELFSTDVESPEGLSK
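Drosophila S2 cells stably expressing Gal4-DBD/mouse RORγ fusion under metallothionein promoter plus UAS-luciferase; compound 1 h, then 700 uM CuSO4 induction for 20 h at ambient temperature; inhibition read as reduced luminescence.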
Gal4-VP16 FLuc: inhibits Gal4-VP16 luciferase reporter, ROR gamma counter-screen; AID 2546; Potency, µM (top dose mostly 53.6 µM), for inactives: at the top dose activity, negative = inhibition, usual class: inhibitors; Drosophila S2 Gal4-VP16 UAS-luciferase, luminescence, 20 h; 310,000 compounds, 3.5% hits;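 further: Gal4-VP16 expression switched on by copper sulfate through the metallothionein promoter; potency means the concentration at half of the fitted maximal effect; nearly all actives have a fitted effect of over 50% in size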
Starred values were filed as active, the others as inactive; ? = inconclusive; / = no result given; ! = not active in a repeat; [ ] = dose if it differs, or a comment. Unless noted, the call rests on the fitted dose curve; in most records, active means well fitted curve in the direction sought with a large enough effect; inconclusive means small, poorly fitted or top-dose-only effect, or another doubt; inactive means no such curve, though single readings can be large; an effect the other way counts as inactive or inconclusive. Unless noted, on the % scale 0 is the no-effect control and ±100 the full control effect.

SMILES	DT40 TDP1 CPT	LDHA block	IL-1B inflam inh	DT40 TDP1 no CPT	RORgamma inh	Gal4-VP16 FLuc
CCCSc1nnc(NC(=O)c2nc(SC)ncc2Cl)s1	-15.1%	-6.1	13.8	-1.5%	12.6µM*	-38.6%
CCOC(=O)C1=CCN(S(=O)(=O)c2ccc(C)cc2)C1c1ccccc1 (stereo unspecified)	?	-1.6	22.5	?	/	/
Cc1cccc(NC(=O)N2CCC(CCNS(=O)(=O)c3ccc(C(C)(C)C)cc3)CC2)c1	/	-1.6	/	/	/	/
CN1/C(=C/C=N/n2cnnc2)C(C)(C)c2ccccc21	18.4µM*	-10.9	25.5	23.1µM*	22.8%	17.8µM*
Cc1cc(N2CCN(c3cc(Cl)ccc3C)CC2)n2nc(-c3ccccc3)nc2n1	-8.0%	-6.8	/	-25.4%	/	/
CCc1cccc(NS(=O)(=O)c2ccc3c(c2)-c2oncc2CO3)c1	/	1.1	/	/	/	/
O=C(Nc1ccn(CCCN2CCN(c3ncccn3)CC2)c(=O)n1)OCc1ccccc1	?	-7.9	-19.6	?	/	/
O=C(Nc1ccc(Cc2ccncc2)cc1)C12CC3CC(CC(Br)(C3)C1)C2	/	6.0	/	/	/	/
Cc1ccc(-c2cc(C(=O)O)c3cc(Br)ccc3n2)cc1	/	1.5	/	/	/	/
CC1(C(=O)Nc2ccc3c(c2)OCCO3)CCN1Cc1ccccc1OC(F)F (stereo unspecified)	?	-3.2	10.3	?	/	/
COC(=O)c1ccc2c(c1O)C(=O)c1ccccc1C2=O	23.1µM*	14.2	?	20.6µM*	?	-1.9%
Cc1ccccc1OCc1nc2ccccc2n1Cc1ccccc1Cl	?	-1.6	/	10.3µM*	/	/
O=c1cnc2cnc(Nc3ccccc3)nc2n1C[C@H]1CCCO1	8.2µM*	/	/	9.2µM*	-37.4%	?
CCOC(=O)C(NC(=O)NC)C(F)(F)F (stereo unspecified)	/	0.3	/	/	/	/
COc1ccccc1N1CCN(c2ccc3c(c2)S(=O)(=O)c2cccc(C(=O)NCc4cccc(F)c4)c2C3=O)CC1	?	-18.2	-10.1	1.64µM*	/	/
CCOC(=O)c1oc2ccccc2c1CN1CCN(c2ccccc2)CC1	?	-0.2	-5.6	18.4µM*	0.2%	-7.3%
Cc1ccc(C(=O)NNC(=O)C2CCCCC2)cc1Cl	/	3.4	/	/	/	/
CCCCc1nc(NCCOCCO)c(C#N)c2c1CCCC2	/	8.4	/	/	/	/
Cc1ncc(CCl)c2c1OC(C)(C)OC2	?	0.1	8.1	23.1µM*	32.4%	-15.3%
N#Cc1cccc(C(c2nnnn2C2CCCC2)N2CCCCCC2)c1 (stereo unspecified)	?	1.9	-17.7	?	-22.1%	4.1%
COc1cc(NC(=O)c2cc([N+](=O)[O-])ccc2NC(=O)CNC2CCCCC2)cc(OC)c1	20.6µM*	-5.1	15.2	16.4µM*	11.9%	-6.3%
C=CCN(CC=C)C(=O)/C=C/c1csc(C)n1	/	4.8	/	/	/	/
O=C(Nc1ccc(O)cc1)c1ccc(NC(=O)C2CCCO2)cc1 (stereo unspecified)	-17.2%	1.6	-9.2	-2.5%	-39.6%	1.8%
C=CCN(CC=C)C(=O)c1cc(-c2ccc(OC)cc2)nc2ccccc12	/	8.9	/	/	/	/
Cc1ccc2c(c1)nnn2C1CCN(CC(=O)c2ccc(Cl)cc2)CC1	-22.7%	-0.5	8.1	-13.0%	0.8%	4.0%
SMILES	DT40 TDP1 CPT	LDHA block	IL-1B inflam inh	DT40 TDP1 no CPT	RORgamma inh	Gal4-VP16 FLuc
CCNC(=O)C1CCCN(c2nc(C)cc(C)n2)C1 (stereo unspecified)	1.6%	-9.6	0.0	3.7%	-6.8%	5.2%
Cc1cnc(NC(=O)c2csc(NCC(C)C)n2)s1	/	6.5	/	/	/	/
O=C(NNc1ccc([N+](=O)[O-])cc1[N+](=O)[O-])c1ccco1	14.6µM*	0.5	-61.9*	20.6µM*	?	?
COc1ccc(-c2noc(C3CCCN(C(=O)c4ccccc4OC)C3)n2)cc1OC (stereo unspecified)	?	-2.5	-9.5	?	18.2%	5.5%
COc1ncnc(-c2ccccc2)c1-c1ccccc1	?	-8.5	9.6	14.6µM*	/	/
O=C(NCc1nnc2n1CCCCC2)c1nn(Cc2ccccc2)c(=O)c2ccccc12	/	-7.2	/	/	/	/
Cn1c(CNC(=O)c2ccccc2)nnc1SCC(=O)Nc1nccs1	14.6µM*	-9.2	33.0	?	-27.8%	1.3%[10 µM]
CC(C)(CNC(=O)c1cc2c(s1)CCCCC2)N1CCOCC1	/	3.7	/	/	/	/
O=C(CSc1nc2ccccc2c(=O)[nH]1)c1ccccc1	20.6µM*	12.6	2.9	29.1µM*	-7.3%	4.3%
O=C(Nc1ccc2nc(SCC(=O)N3CCCC3)sc2c1)c1ccccc1F	16.4µM*	-6.1	/	16.4µM*	/	/
COc1ccc(-c2cc(C)no2)cc1S(=O)(=O)NC(C)C	-6.3%	-10.1	/	-4.5%	/	/
O=C(CCCc1nc2ccccc2s1)N1CCN(c2ccccc2F)CC1	?	-2.1	91.4	-14.2%	48.2%	1.6%
COc1ccc2c(-c3ccccc3)cc(SCC(=O)N3CCOCC3)nc2c1	/	4.1	/	/	/	/
N#Cc1nc(-c2ccc(S(=O)(=O)N3CCCCCC3)cc2)oc1NC1CCCCC1	/	-2.6	/	/	/	/
CCc1cccc(C)c1Nc1c(-c2ccc(N(C)C)cc2)nc2cnccn12	?	7.1	/	23.1µM*	/	/
CCN(CC)C(=O)c1cc(C(C)(C)C)c(O)c(C(C)(C)C)c1	?	-1.4	-11.5	?	10µM*	-2.6%
CC(=O)c1cnn(-c2cc(Nc3ccc(F)c(F)c3)nc(C)n2)c1C	/	2.8	/	/	/	/
CN(C)c1ccc(-c2nc3cnccn3c2Nc2cccc(C(F)(F)F)c2)cc1	25.9µM*	-4.4	/	?	/	/
CCc1nc2ccccc2n1CCCCOc1ccc(C)cc1	?	6.0	/	8.2µM*	/	/
OCCCc1nc2ccccc2n1CCCCOc1ccccc1	?	0.0	13.7	?	-0.6%	-3.2%
C=CCn1c(CCC(=O)O)ccc1-c1ccc(OC)cc1	-3.2%	-7.8	17.3	-9.1%	-24.1%	2.3%
O=C(c1cccc(Br)c1)c1cn(-c2ccccc2)nc1C(=O)c1ccccc1	18.4µM*	-4.0	-26.1	16.4µM*	7.8%	-9.1%

High-throughput results: PubChem, National Center for Advancing Translational Sciences (NCATS)
